In PubChem BioAssay AID624330 (Southern Research Specialized Biocontainment Screening …, 2012):
The campaign covered roughly 340,000 compounds. About 2,100 (0.62%) were called active.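 Rule for the calls: active = first-screen hits whose inhibition reached a set limit at any dose in the follow-up dose series; inconclusive = inhibition above the set first-screen limit but never retested; inactive = the rest.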 A selection follows. Measured potencies and affinities stand elsewhere.

What follows are compounds tested against Rac GTPase-activating protein 1 (Homo sapiens) (UniProt Q9H0H5) (assay: blockers of MgcRacGAP-driven Rac1 GTP hydrolysis – biochemical, ADP Hunter fluorescence, primary and confirmatory, confirmation (AID 624330;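 note: fluorescence reports GDP produced by GAP-driven GTP hydrolysis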)). Conditions: MgcRacGAP-stimulated Rac1 GTP hydrolysis, at 30 µM, stronger effect = higher value, GST-tagged Rac1 F28L mutant substrate.
Sequence of Rac GTPase-activating protein 1 (Homo sapiens) (Q9H0H5 whole entry, looked up): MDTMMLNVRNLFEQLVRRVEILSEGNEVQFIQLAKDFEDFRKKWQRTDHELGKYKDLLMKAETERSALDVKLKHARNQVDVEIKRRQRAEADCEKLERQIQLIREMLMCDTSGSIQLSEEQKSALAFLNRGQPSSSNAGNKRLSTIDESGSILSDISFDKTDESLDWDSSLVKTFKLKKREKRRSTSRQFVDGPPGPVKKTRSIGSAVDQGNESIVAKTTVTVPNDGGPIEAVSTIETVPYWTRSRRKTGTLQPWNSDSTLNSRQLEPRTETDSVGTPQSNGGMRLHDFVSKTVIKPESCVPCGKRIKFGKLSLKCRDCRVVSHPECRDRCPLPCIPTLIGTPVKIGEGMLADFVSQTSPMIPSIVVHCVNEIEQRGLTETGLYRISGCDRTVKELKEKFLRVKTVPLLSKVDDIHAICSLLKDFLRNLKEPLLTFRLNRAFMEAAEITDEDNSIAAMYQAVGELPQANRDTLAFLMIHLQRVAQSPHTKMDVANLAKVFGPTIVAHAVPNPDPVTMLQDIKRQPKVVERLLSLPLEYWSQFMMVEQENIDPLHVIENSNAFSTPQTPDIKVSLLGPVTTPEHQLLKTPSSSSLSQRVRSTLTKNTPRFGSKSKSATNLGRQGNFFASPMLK

inhibition, inactive:
Cc1c(N(C)S(=O)(=O)c2ccc(Cl)c(C(=O)NCC3CCCO3)c2)c(=O)n(-c2ccccc2)n1C (stereo unspecified) 1.31%, O=C(Nc1nnc(C2CC2)s1)C1CCCCC1 3.57%, CCOc1ccc(CCNC(=O)COC(=O)c2ccc(OC(C)C)cc2)cc1OCC -0.74%, CCOc1ccccc1CN1CCC(N2CCC(C(=O)NC3CC3)CC2)CC1 9.11%, CCOc1ccccc1CN1CCC(O)CC1 15.6%, CCOc1ccc(C(=O)NCCC(=O)NCCCC(=O)O)cc1 -5.31%, O=C(CCS(=O)(=O)c1ccc(Cl)cc1)Nc1nnc(-c2ccco2)o1 3.12%, COc1ccccc1CNC(=O)CCSCc1cccc(Cl)c1 -0.5%, COc1ccc(NC(=O)NCCc2cccc(Cl)c2)cc1OC 11.4%, COc1cccc(CNCc2ccccc2OC)c1 22.3%, COc1ccc(CNCCc2ccc([N+](=O)[O-])cc2)c(OC)c1OC 25.1%, COc1ccc(CNCc2ccc(C(F)(F)F)cc2)cc1OC 2.76%, COc1ccc(CCNC(=O)Cc2cccc(C(F)(F)F)c2)cc1OC 8.81%, COc1cccc(CNCCO)c1OCc1ccc(Cl)cc1 9.58%, COc1ccccc1CNCc1cc(Br)ccc1OC 23.1%, O=C(NCc1ccco1)C1CCCN(c2nnc(-n3cccc3)s2)C1 (stereo unspecified) 14.7%, C=CCn1c(SCC(=O)NC2(C)CCS(=O)(=O)C2)nc2ccccc21 (stereo unspecified) 1.26%, Cn1c(N)c(C(=O)CSc2nc3ccccc3n2-c2ccccc2)c(=O)n(C)c1=O 4.85%, CCOC(=O)CNC(=O)C1c2ccccc2Oc2ccccc21 3.51%, Cc1csc(NC(=O)c2ccncc2)n1 7.69%, Cc1cc(=O)[nH]c(SCC(=O)Nc2ccccc2[N+](=O)[O-])n1 6.16%, CC(=O)N(C)c1ccc(N=Nc2ccc3ncccc3c2)cc1 -1.54%, COc1ccc(/C=N/NC(=O)c2sc3nc(C)cc(C)c3c2N)cc1 9.68%, CC(C)C1Nc2c(O)cc(Cl)c([N+](=O)[O-])c2C2C=CCC21 (stereo unspecified) 11.3%, O=C(O)C1Nc2c(C(F)(F)F)ccc(Cl)c2C2C=CCC12 (stereo unspecified) -3.26%, CCCCn1nc(C(=O)N(CC(C)C)c2c(N)n(CCCC)c(=O)[nH]c2=O)c2ccccc2c1=O 9.52%, COc1ccccc1-c1nnc(SCC(=O)NC2CCS(=O)(=O)C2)n1N (stereo unspecified) 8.87%, Cc1cnc(C(=O)Oc2c(C)ccc(C)c2C)cn1 -0.23%, Cc1cnc(C(=O)OCC(=O)c2ccc(-c3ccccc3)cc2)cn1 -1.23%, Cc1ccc(S(=O)(=O)N2CCC(C(=O)NCCc3ccccc3)CC2)cc1 2.72%, CSCCC(NC(=O)c1ccccc1Cl)C(=O)NNC(=O)c1ccncc1 (stereo unspecified) 7.49%, c1ccc(Cn2cc(-c3ccccc3)cn2)cc1 6.79%, COc1ccc(C(C#N)=C2C=C(Cl)C(=NO)C=C2Cl)cc1 -1.89%, COc1ccc(C(C#N)=C2C=CC(=NO)C(C)=C2Cl)cc1 21.7%, O=C(CN1CCN(c2ccccn2)CC1)Nc1ccccc1 -4.1%, COC(=O)c1ccc(NC(=O)CN2CCN(c3ccccn3)CC2)cc1 2.35%, CC(=O)Nc1ccc(NC(=O)CN2CCN(c3ccccn3)CC2)cc1 6.59%, CC(C)c1ccc(NC(=O)CN2CCN(c3ccccn3)CC2)cc1 7.53%, CN1CCN(C(=O)c2cnn3c(C(F)(F)F)cc(-c4ccc5c(c4)OCO5)nc23)CC1 9.9%, O=c1[nH]c2c(s1)C(c1ccc(O)cc1)C1C3CCC(C3)C1S2 (stereo unspecified) 11.5%, C[C@H](NC(=O)[C@H](Cc1ccccc1)n1c(=O)[nH]c2ccccc2c1=O)C(=O)N1CCC[C@H]1C(=O)O -3.53%, O=C1C=C(NCCc2cc(Br)c(O)c(Br)c2)C(=O)c2ncccc21 9.18%, COc1ccc(CCN2C(=O)c3cccnc3C2=O)cc1OC 12.5%, CCOC(=O)C1CCN(C(=O)C2CCN(C(=O)c3ccc([N+](=O)[O-])cc3)CC2)CC1 12%, CCOC(=O)c1ccc(-n2c(=S)sc3c(=O)[nH]c(C)nc32)cc1 16.1%, C=CCNC(=O)C(=O)N/N=C/c1cccc(Br)c1 5.98%, O=c1ccc2c(-c3ccccc3S(=O)(=O)O)c3ccc(O)c(O)c3oc-2c1O 42.2%, O=C(O)c1ccccc1-c1c2cc(I)c(=O)c(I)c-2oc2c(I)c(O)c(I)cc12 28.3%, O=C(NCc1ccccc1)c1onc(CS(=O)(=O)c2ccccn2)c1C(=O)NCc1ccccc1 -5.99%, NC(=O)C(c1ccc(Cl)cc1)c1ccc(Sc2ccc(Cl)cc2)nn1 (stereo unspecified) 11.6%, Nc1cccc(C(=O)Nc2cccc3ncccc23)c1 -7.17%, C=CC(=O)N1C/C(=C/c2ccc(Cl)cc2)C(=O)/C(=C\c2ccc(Cl)cc2)C1 13.6%, O=C(CCC(=O)N1CCOCC1)Nc1ccc(Cl)c(Cl)c1 5.89%, O=C1/C(=C/c2ccccc2)CN(C(=O)CCN2CCOCC2)C/C1=C\c1ccccc1 27.7%, C=CC(=O)N1C/C(=C/c2ccc(F)cc2)C(=O)/C(=C\c2ccc(F)cc2)C1 13.1%, CCOC(=O)N1C/C(=C\c2ccccc2)C(=O)/C(=C/c2ccccc2)C1 12.1%, CCN(CC)CCC(=O)N1c2ccccc2Sc2ccc(Cl)cc21 2.76%, C=CC(=O)N1C/C(=C/c2ccccc2)C(=O)/C(=C\c2ccccc2)C1 26.6%, O=C(/C=C/c1ccc(Cl)c(Cl)c1)N1CCOCC1 -0.69%, O=C(Nc1ccc(N2CCOCC2)cc1)c1ccc(Cl)c(S(=O)(=O)N2CCCCC2)c1 0.26%, CC1CC(=O)C2=C(C1)Nc1nc3ccccc3n1C2c1cccnc1 (stereo unspecified) 6.35%, O=C(COc1cccc2cccnc12)Nc1cccc(S(=O)(=O)N2CCCC2)c1 7.88%, CCCCCCc1ccc(N2C[C@H](Cc3ccccc3)[C@@H](CC(=O)Nc3ccccc3)C2=O)cc1 3.37%, COc1cc(OC)c(N(C)C(=O)c2cn(C)c(=O)c3cc(OC)c(OC)cc23)cc1Cl 9.25%, COC(=O)c1ccc(CNC(=O)C2CCC(=O)N(CCN3CCOCC3)C2)cc1 (stereo unspecified) 6.54%, CCOC(=O)N1CCC(Nc2c([N+](=O)[O-])cc(C(=O)O)cc2[N+](=O)[O-])CC1 9.55%, Cc1ccc(NC(=O)COC(=O)COc2cccc3c2OC(C)(C)C3)cc1S(=O)(=O)N1CCOCC1 5.48%, CC1=C(C(=O)N(C)C)CC(CC(=O)NCCN2CCOCC2)C(=O)N1CCC1=CCCCC1 (stereo unspecified) 19.4%, O=C1/C(=C\c2ccccc2)CCC/C1=C/c1ccccc1 -6.55%, COc1ccc(OC(=O)N2C/C(=C/c3ccccc3)C(=O)/C(=C\c3ccccc3)C2)cc1 -4.51%, CCOC(=O)C1(C)C=C(Nc2ccc(C)cc2)C(=O)N1c1ccc(C)cc1 (stereo unspecified) 1.9%, CCOC(=O)C1(C)C=C(Nc2ccc(NC(C)=O)cc2)C(=O)N1c1ccc(NC(C)=O)cc1 (stereo unspecified) 4.87%, CC(C)N1C(=O)c2ccccc2C1C(=O)NCCc1ccccc1 (stereo unspecified) 3.65%, COCC(=O)N(Cc1cc2cccc(C)c2[nH]c1=O)c1ccccc1 2.29%, CCOc1ccc(OCCC(=O)OCC(=O)c2c(N)n(CC(C)C)c(=O)n(C)c2=O)cc1 15%, Cc1cc(C)c2c(c1)NC(c1cc3c(cc1Br)OCO3)C1CC=CC21 (stereo unspecified) -0.13%, O=C(O)C1Nc2c(Cl)cc(Cl)c(Cl)c2C2C=CCC12 (stereo unspecified) 17.2%, CC1Cc2cc(S(=O)(=O)N3CCC(C(=O)N(C)Cc4ccccc4)CC3)ccc2N1C(=O)C1CC1 (stereo unspecified) 8.31%, Fc1ccc(-n2cc(CNCCc3ccncc3)c(-c3ccccc3Cl)n2)cc1 1.7%, CCOc1ccc(OCC(=O)Nc2cc(Cl)ccc2-n2cncn2)cc1 20.4%, CCN(C(=O)COC(=O)CCCc1c[nH]c2ccccc12)c1c(N)n(Cc2ccccc2)c(=O)[nH]c1=O -4.19%, Cc1ccc2oc(=O)c(/C=C(\O)c3ccco3)nc2c1 18.2%, Cc1ccc2oc(=O)c(/C=C(\O)c3cccs3)nc2c1 15.8%, O=c1oc2ccc(Cl)cc2nc1/C=C(\O)c1ccco1 25%, O=c1oc2ccc(Cl)cc2nc1/C=C(\O)c1cccs1 19.2%, CN(CCO)c1cc(NCCCN2CCC(Cc3ccccc3)CC2)c2nonc2c1[N+](=O)[O-] 4.68%, Cc1ccc(C(=O)Nc2ccncc2)cc1[N+](=O)[O-] 10.1%, O=C(Nc1ccncc1)c1ccc(Cl)c(Cl)c1 4.24%, Cc1ccc(NC(=O)c2ccc(-n3cccn3)c([N+](=O)[O-])c2)cc1 6.01%, O=C(Nc1ccc(NC(=O)c2ccc(Cl)cc2Cl)cc1)c1ccc2c(c1)OCO2 5.16%, COc1ccc(N(C(=O)/C=C/c2ccccc2)C2=CC3CCC(C2)N3C)cc1 (stereo unspecified) 1.64%
